# Screening results from PubChem BioAssay.
# GC-B act: human GC-B receptor activators, primary screen, HEK293 GC-B cells, cGMP TR-FRET, EC30 CNP. activation, % at 10 µM. AID 1920062, 2024. Atrial natriuretic peptide receptor 2 (Homo sapiens), P20594. 0% at EC30 CNP, 100% saturating CNP. hit rate 0.11% among 370,000;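 active means activation at 10 µM reaching about 35% in either raw or pattern-adjusted values, limit read from the data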
# NPR1 activator: GC-A stimulated cGMP production enhancers – HEK293 GC-A cells, cGMP TR-FRET, EC30 ANP, primary screen. 0% at EC30 ANP, 100% saturating ANP. activation, % at 10 µM. Atrial natriuretic peptide receptor 1 (Homo sapiens), P16066. AID 1671463, 2021. hit rate 0.14% among 370,000; in the data active means activation above about 40%
# Target sequence (P16066 whole entry, looked up): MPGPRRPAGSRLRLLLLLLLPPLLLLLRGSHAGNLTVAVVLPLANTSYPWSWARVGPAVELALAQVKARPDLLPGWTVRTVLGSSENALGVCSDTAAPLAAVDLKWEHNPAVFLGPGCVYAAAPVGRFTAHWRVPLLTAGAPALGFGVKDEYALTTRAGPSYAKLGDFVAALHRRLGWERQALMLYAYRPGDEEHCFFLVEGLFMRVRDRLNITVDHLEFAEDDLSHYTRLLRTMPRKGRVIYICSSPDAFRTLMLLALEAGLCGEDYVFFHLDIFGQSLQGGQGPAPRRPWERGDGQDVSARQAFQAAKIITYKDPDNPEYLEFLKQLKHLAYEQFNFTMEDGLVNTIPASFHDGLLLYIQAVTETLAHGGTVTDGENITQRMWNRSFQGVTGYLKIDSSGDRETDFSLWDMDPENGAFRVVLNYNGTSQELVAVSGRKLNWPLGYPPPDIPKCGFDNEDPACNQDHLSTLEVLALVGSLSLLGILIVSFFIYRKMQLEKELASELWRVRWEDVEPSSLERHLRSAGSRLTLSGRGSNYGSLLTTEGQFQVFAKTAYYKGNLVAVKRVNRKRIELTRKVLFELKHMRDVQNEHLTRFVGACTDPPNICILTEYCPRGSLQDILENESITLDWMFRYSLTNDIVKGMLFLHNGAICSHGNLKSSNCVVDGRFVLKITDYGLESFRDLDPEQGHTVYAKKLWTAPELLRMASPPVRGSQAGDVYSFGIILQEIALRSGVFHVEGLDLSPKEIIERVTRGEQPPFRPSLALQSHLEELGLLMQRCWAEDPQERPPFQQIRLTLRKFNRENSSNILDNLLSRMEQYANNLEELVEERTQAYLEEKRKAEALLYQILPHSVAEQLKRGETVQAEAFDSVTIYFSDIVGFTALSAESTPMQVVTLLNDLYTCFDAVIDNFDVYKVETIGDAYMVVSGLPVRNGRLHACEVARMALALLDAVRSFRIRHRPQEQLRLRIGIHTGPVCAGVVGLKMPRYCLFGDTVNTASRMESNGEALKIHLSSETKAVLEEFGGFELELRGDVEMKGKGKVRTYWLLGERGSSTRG
# ADAM10 inh: human ADAM10 inhibitors, primary screen, biochemical, QFRET, HTS; inhibition, % at 7 µM; Disintegrin and metalloproteinase domain-containing protein 10 (Homo sapiens), O14672; hit rate 0.62% among 370,000; AID 720582, 2013; recombinant ADAM10, EDANS/DABCYL FRET peptide cleavage, 3 h;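 active means inhibition above a per-campaign cutoff equal to the mean of compounds falling between control-based bounds plus 3 SD, cut at about 20% in these data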;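 further: 0% = DMSO wells while the 100% control is not disclosed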
# KLK7 zymogen act: proKLK7 zymogen activators, primary screen, biochemical, fluorescence intensity | purified proKLK7, EDANS-DABCYL substrate fluorescence; 100% is mature enzyme control, 0% vehicle | activation, % at 7 µM | hit rate 0.9% among 370,000 | AID 652039, 2013;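 active means activation above the mean of all tested compounds plus 3 SD, computed per campaign excluding outliers beyond control limits, cut at about 13% in these data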
# ADAM17 inh: ADAM17 inhibitors, primary screen, biochemical, QFRET. recombinant ADAM17, EDANS/DABCYL FRET peptide cleavage. hit rate 0.83% among 370,000. inhibition, % at 6.95 µM. Disintegrin and metalloproteinase domain-containing protein 17 (Homo sapiens), P78536;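 active means inhibition above the mean of compounds lying between control limits plus 3 SD, set per campaign, cut at about 8.5% in these data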;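 further: 0% = DMSO-only wells as the low control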
# ADAM10 confirm: human ADAM10 inhibitors, confirmation, biochemical, QFRET, triplicate; shares compounds with ADAM10 inh; ADAM10 QFRET peptide cleavage, EDANS fluorescence; inhibition, % at 6.95 µM; hit rate 1% among 2,100; AID 743208, 2013;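 active means inhibition above about 20% chosen separately for each screening run, limit read from the data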;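 further: 0% = DMSO wells and 100% = marimastat wells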
# ADAM17 counter: ADAM17 inhibitors, counter-screen for ADAM10 exosite inhibitor project, biochemical, QFRET, high throughput; inhibition, % at 6.95 µM; hit rate 0.5% among 2,100; ADAM17 QFRET peptide cleavage, EDANS fluorescence; AID 743214, 2013; shares compounds with ADAM10 inh;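 active means mean triplicate inhibition above the solvent-only control wells' mean plus 3 SD, cut at about 12% in these data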;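 further: 0% = DMSO wells and 100% = marimastat wells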
# ADAM10 counter: ADAM10 inhibitors, counter-screen for ADAM17 exosite inhibitor project, biochemical, FRET, human ADAM10 | shares compounds with ADAM17 inh | recombinant ADAM10, EDANS/DABCYL FRET peptide cleavage, 3 h | inhibition, % at 6.95 µM | hit rate 47% among 2,900;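 active means mean inhibition over the triplicate runs exceeds the activity threshold set in the earlier primary screen, cut at about 20% in these data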;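 further: 0% = DMSO wells and 100% = marimastat wells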
# ADAM17 confirm: ADAM17 inhibitors, hit retest, confirmation, biochemical, QFRET peptide cleavage. recombinant ADAM17, EDANS/DABCYL QFRET peptide cleavage. shares compounds with ADAM17 inh. hit rate 65% among 2,900. inhibition, % at 6.95 µM;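 active means mean inhibition across replicates above the hit cutoff set in the primary screen, cut at about 8.5% in these data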;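 further: 0% = DMSO wells and 100% = marimastat wells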
# Starred values were filed as active, the others as inactive; x = not tested or not shown. Rows were chosen to be rich in hits. Some 2.2% of all compounds tested hit in one or more screens of this group.
SMILES,GC-B act,NPR1 activator,ADAM10 inh,KLK7 zymogen act,ADAM17 inh,ADAM10 confirm,ADAM17 counter,ADAM10 counter,ADAM17 confirm
CC(C)C[C@H]1COc2cccc(F)c2S(=O)(=O)N1Cc1cn(Cc2ccc(C(F)(F)F)cc2)nn1,6,3,0,0,1,x,x,x,x
COc1ccc(Cl)cc1-c1n[nH]c(=S)n1C1CCCCC1,-21,-14,29*,-1,8.7*,0,0,34*,21*
COc1cc(/C=N\NC(=O)c2cccc(Cl)c2)ccc1Oc1ccc([N+](=O)[O-])cn1,1,-5,13,0,5,x,x,x,x
CC(=O)C(=Cc1ccc(C(=O)O)cc1)C(C)=O,-1,-4,-9,0,-4,x,x,x,x
COc1ccc(CN(C(=O)c2nsc(Cl)c2Cl)C(C(=O)NC2CCCCC2)c2ccc(OC)cc2)cc1 (stereo not given),-13,-7,28*,0,8.8*,7,2,8,9.6*
CC(=O)Nc1ccccc1N(CC(O)Cn1c2ccccc2c2ccccc21)S(=O)(=O)c1ccc(C)cc1 (stereo not given),-7,-25,25*,0,13*,10,4,38*,23*
Cc1ccc(Nc2nc(N/N=C/c3c[nH]c4ccccc34)nc(N3CCOCC3)n2)cc1,-9,-5,22*,-1,10*,8,3,27*,16*
CCN(CC)C(=O)CC[C@H]1CC[C@]2(CCCN(Cc3ccc(OC)cc3)C2)O1,-7,-3,3,-1,0,x,x,x,x
CN=C1S/C(=C/c2cc(C)n(Cc3ccccc3)c2C)C(=O)N1C,-9,-4,1,x,0,x,x,x,x
COc1ccc(CCC(=O)N(C)CC(=O)Nc2cc(C)ccc2C)cc1,-1,-2,-6,0,-3,x,x,x,x
O=C(NNC(=O)c1cc(-c2ccccc2)nc2ccccc12)Nc1cccc(Cl)c1,2,1,25*,-1,10*,19,7,31*,21*
CC(O)(c1ccc(F)c(F)c1)c1nc(-c2cnc3ccccc3c2)cs1 (stereo not given),-4,-3,0,0,5,x,x,x,x
O=C(Nc1nc2ccc(F)cc2s1)C1CCN(S(=O)(=O)c2cc([N+](=O)[O-])ccc2Cl)CC1,-7,22,21*,1,8.8*,5,2,15,13*
COc1ccc(N(CC(O)Cn2c3ccccc3c3ccccc32)S(=O)(=O)c2ccccc2)cc1 (stereo not given),-18,-19,31*,-5,13*,191*,41*,-3,12*
Brc1ccccc1Cn1nnc(-c2ccc(N3CCOCC3)cc2)n1,-8,-1,1,0,1,x,x,x,x
Nc1nc(Nc2ccccc2)sc1C(=O)c1ccccc1,-4,-1,10,-1,4,x,x,x,x
C#CCNC(=O)C[C@H]1C[C@@]2(C(=O)OC)C(=C[C@H](C(C)C)O[C@@H]2C2CC2)N(CCC2=CCCCC2)C1=O,-7,-2,-3,1,0,x,x,x,x
CN(C)S(=O)(=O)c1cccc(NC(=O)CCCSc2ccccc2)c1,-4,3,-1,0,3,x,x,x,x
Cc1ccc(S(=O)(=O)N2CCC(=O)N([C@H](COC(=O)Nc3ccccc3)Cc3ccccc3)CC2)cc1,4,0,20*,1,8.9*,3,1,19,13*
O=C1NC2(CCCCC2)N=C1c1ccc(F)cc1,-3,-8,-5,0,-8,x,x,x,x
CC(=O)n1cc([C@@H]2C=C(C(=O)Nc3ccccc3)O[C@H](OCc3ccc(CO)cc3)C2)c2ccccc21,-6,-4,31*,0,8.9*,7,3,13,14*
Cc1cccc(-n2ncc3c(NCc4cccs4)ncnc32)c1,-2,-1,23*,0,12*,3,0,12,9.6*
O=C(Nc1cccc(F)c1)c1cc(S(=O)(=O)NCCC2=CCCCC2)ccc1F,1,-7,24*,0,9.1*,8,2,22*,14*
CC(O)(c1ccc(F)c(F)c1)c1nc(-c2ccc3ccccc3c2)cs1 (stereo not given),-7,-2,44*,1,22*,7,3,17,9.4*
Cc1[nH]c2ccccc2c1/C=N/Nc1nc(Nc2ccc(F)cc2)nc(N2CCOCC2)n1,4,0,15,1,-1,x,x,x,x
CCOC(=O)C1=CN(Cc2cccc(F)c2)S(=O)(=O)NC1c1ccc(Br)cc1F (stereo not given),-6,-10,21*,0,9.6*,3,1,24*,15*
COc1ccc(CN2C(=O)[C@]3(NCCc4c3[nH]c3ccc(OC)cc43)c3cc(F)ccc32)cc1,0,1,11,1,4,x,x,x,x
CCCCN1CC(COCc2ccccc2)Oc2cccc(OCCN3C(=O)[C@@H]4[C@H](C3=O)C3C=C[C@H]4C3)c2S1(=O)=O (stereo not given in full),0,0,26*,1,13*,7,2,44*,18*
